Measured values as given in the supplement of paper PMC13380429.

Test system: Vero E6 infected with SARS-CoV-2
Test: inhibition of SARS-CoV-2 cytopathic effect; higher = more antiviral protection, active = above 15
Conditions: 48 h

Measured: inhibition of SARS-CoV-2 cytopathic effect

c1cc2c(c(N3CCNCC3)c1)OCCO2 [eltoprazine]
inactive: 1 nM 3.51% | 8.33 nM 2.36% | 100 nM 2.47% | 833.33 nM -1.11% | 10000 nM -4.55%

O=C(c1ccc(F)c(F)c1Nc1ccc(I)cc1F)N1CC(O)([C@@H]2CCCCN2)C1 [cobimetinib]
inactive: 1 nM -0.38% | 8.33 nM -3.42% | 100 nM -9.73% | 833.33 nM -11.8% | 10000 nM -12.2%

CCC(CO)(C(=O)OC1CC2CCC(C1)[N+]2(C)C)c1ccccc1 (stereo not given) [troventol]
inactive: 1 nM 1.78% | 8.33 nM 6.67% | 100 nM 0.13% | 833.33 nM -1.03% | 10000 nM 2.53%

CN1CCOC(c2ccccc2)c2ccccc2C1 (stereo not given) [nefopam]
inactive: 1 nM 1.99% | 8.33 nM 0.54% | 100 nM 2.72% | 833.33 nM -1.03% | 10000 nM -1.47%

CO/N=C(\C(=O)N[C@@H]1C(=O)N2C(C(=O)O)=C(CSc3nc(C)c(CC(=O)O)s3)CS[C@H]12)c1csc(N)n1 [cefodizime]
inactive: 1 nM -6.45% | 8.33 nM -0.68% | 100 nM -2% | 833.33 nM -0.21% | 10000 nM -4.2%

Cc1cc(C(C)(C)CC(C)(C)C)ccc1OCCOCC[N+](C)(C)Cc1ccccc1 [methylbenzethonium-chloride]
inactive: 1 nM -1.31% | 8.33 nM -1.52% | 100 nM -3.07% | 833.33 nM -0.46% | 10000 nM -4.8%

O=C(/C=C/c1ccc(O)c(O)c1)O[C@H](Cc1ccc(O)c(O)c1)C(=O)O [rosmarinic-acid]
inactive: 1 nM 2.8% | 8.33 nM 3.5% | 100 nM 2.25% | 833.33 nM 3.06% | 10000 nM 3.05%

Cc1ccnc(NS(=O)(=O)c2ccc(N)cc2)n1 [sulfamerazine]
inactive: 1 nM 2.3% | 8.33 nM 2.7% | 100 nM -1.58% | 833.33 nM -0.16% | 10000 nM -0.59%

CCN(CC)C(=O)c1ccc(C2=CC3(CCNCC3)Oc3cccc(O)c32)cc1
inactive: 1 nM -0.93% | 8.33 nM -0.47% | 100 nM -4.19% | 833.33 nM -2.26% | 10000 nM -2.32%

O=C(c1ccc(CN2CCOCC2)cc1)N1CCN(C2CC2)CC1 [bavisant]
inactive: 1 nM 0.41% | 8.33 nM 1.98% | 100 nM -1.82% | 833.33 nM -0.97% | 10000 nM 5.67%

O=C1c2ccccc2-c2c(NCCc3ccccc3)c(=O)[nH]c3cccc1c23
inactive: 1 nM -0.39% | 8.33 nM 1.98% | 100 nM 0.01% | 833.33 nM 2.52% | 10000 nM 1.12%

Cc1ccc2nc(N)[nH]c(=O)c2c1Sc1ccncc1 [nolatrexed]
inactive: 1 nM 0.89% | 8.33 nM 3.11% | 100 nM 1.17% | 833.33 nM 2.04% | 10000 nM -2.82%

NC(=O)CCCCn1ccc(/N=C(\N)NCC(F)(F)F)n1
inactive: 1 nM 0.43% | 8.33 nM 2.16% | 100 nM -1.98% | 833.33 nM 0.05% | 10000 nM -0.82%

Cc1cccc(Nc2cc(Cl)nc(SCC(=O)O)n2)c1C [pirinixic-acid]
inactive: 1 nM -0.9% | 8.33 nM -0.95% | 100 nM -1.99% | 833.33 nM -0.44% | 10000 nM 2.81%

C=C1C(=O)O[C@@H]2[C@H]3C(C)=CC[C@@]34O[C@@]4(C)CC[C@@H]12 [arglabin]
active: 10000 nM 29.2%
inactive: 1 nM -2.02% | 8.33 nM 1.39% | 100 nM -0.31% | 833.33 nM -1.74%

CC(=O)/N=c1/sc(S(N)(=O)=O)nn1C [methazolamide]
inactive: 1 nM 2.05% | 8.33 nM 1.62% | 100 nM -1.26% | 833.33 nM -0.76% | 10000 nM 1.82%

Nc1nccc(-c2c(-c3ccc(F)cc3)ncn2C2CCCCC2)n1
inactive: 1 nM 3.7% | 8.33 nM 3.92% | 100 nM -2.24% | 833.33 nM -0.2% | 10000 nM 1.35%

NCC(CS(=O)(=O)O)c1ccc(Cl)cc1 (stereo not given) [saclofen]
inactive: 1 nM 0.43% | 8.33 nM 0.42% | 100 nM -1.16% | 833.33 nM 4.89% | 10000 nM 1.7%

Cc1cnc(C(=O)N[C@H]2CCCCC/C=C\[C@@H]3C[C@@]3(C(=O)NS(=O)(=O)C3CC3)NC(=O)[C@@H]3C[C@@H](Oc4nc5ccccc5c5ccccc45)CN3C2=O)cn1 [paritaprevir]
inactive: 1 nM -1.75% | 8.33 nM -2.06% | 100 nM -0.72% | 833.33 nM 0.24% | 10000 nM 1.71%

O=C(NC1CCNCC1)c1n[nH]cc1NC(=O)c1c(Cl)cccc1Cl
inactive: 1 nM -0.55% | 8.33 nM -2.6% | 100 nM -1.5% | 833.33 nM -1.53% | 10000 nM 2.5%
